Assay results: PubChem BioAssay (NCI)
“And” between values parts separate entries of the source, which are not always exact repeats. Equal values may be shown once. This is part of a sample that, as a whole, favours compounds with a hit. Of some 79,000 tested, about 15% had one in any assay. A number with no mark means an inactive call. The source made the active and inactive calls. Rule as the data show it: active = growth inhibition above about 70%; inactive = the rest.

Experiment: NCI Yeast Anticancer Drug Screen. Data for the rad50 strain (AID 155);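 also: 0% = growth of vehicle-only cultures of the same strain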
Conditions: S. cerevisiae rad50 strain growth inhibition, stronger effect = higher value
Experimental: Growth inhibition of yeast strains with defined genetic alterations is measured as a screen for potential anti-cancer activity. Selected strains with alterations in DNA damage repair or cell cycle control were exposed to compounds and growth inhibition was measured relative to vehicle treated controls. The strain used in this assay is rad50

[1] = at 5.0 µM (retest, dose inferred, filed as 0.5)
[2] = at 50.0 µM (retest, dose inferred, filed as 5.0)

| Compound | growth inhibition [1] [%] | growth inhibition [2] | growth inhibition (at 50.0 µM) |
| --- | --- | --- | --- |
| CCCCN(CCCC)c1ccc2c(c1)C(O)c1ccccc1-2 (stereo not given) | 6 | 81% (active) | 76.5% (active) |
| CCOC(=O)C(=N\Nc1ccccc1C)/C(C)=N\NC(N)=S | -9 | 37% | 73.5% (active) |
| CC1([N+](=O)[O-])C(=O)C2(N3CCCCC3)CCCC2C1c1ccccc1 (stereo not given) | 3 | 10% | 15.5% |
| O=S(=O)(N=S(c1ccc(Cl)cc1)c1ccc(Cl)cc1)c1ccccc1 | 0 | 10% | 49.2% |
| CC(C)n1nnc2ccccc2c1=Nc1ccccc1 | 1 | 85% (active) | 96.1% (active) |
| CN(C)c1ccc(-c2c(C#N)c(-c3ccccc3)n(NS(=O)(=O)c3ccccc3)c(=O)c2C#N)cc1 | 19 | 36% | 71% (active) |
| C/C(C=C(C#N)C#N)=C\c1ccc([N+](=O)[O-])cc1 | -9 | 67% | 78.2% (active) |
| CCCCCCCCCCNC(=O)C[n+]1cccc(C(=O)Nc2ccccc2)c1 | 4 | 99% (active) | 99.7% (active) |
| CCCCN(CCCC)CC(O)c1ccc2cc(Cl)c3ccccc3c2c1 (stereo not given) | 53 | 99% (active) | 99.6% (active) |
| O=C(O)c1ccccc1-c1ccccc1C(=O)Nc1ccc2c(c1)Cc1cc(F)ccc1-2 | 22 | 97% (active) | 94.1% (active) |
| Brc1ccc(N2COc3ccc4ccccc4c3C2)cc1 | 9 | -23% | 19.2% |
| C1CCC2[N-]CC3CCCCC3[N-]CC3CCCCC3[N-]CC3CCCCC3[N-]CC2C1.[Cl][Fe]([Cl])([Cl])[Cl].[Fe+6] (stereo not given) | 41 | 97% (active) | 96.3% (active) |
| O=C(/C=C\C(=O)Nc1cccc(N(Cc2ccccc2)Cc2ccccc2)c1)Nc1cccc(N(Cc2ccccc2)Cc2ccccc2)c1 | -5 | 2% | 61.5% |
| COc1cc(/C=C2\CCOC2=O)ccc1O |  |  | 1% and -1.15% and 3.7% |
